High-throughput results deposited in PubChem by Broad Institute.
This is one part of a sample in which hits are shown more often than they occur.
ID4 binder: binds human ID4 protein on microarray; P47928; calls only; small molecule microarray, Flag-ID4 binding, fluorescence F/B; AID 624137; 31,000 tested, 1.2% active; call rule not given here;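 note: a binder raises fluorescence above local background on the spot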
STK33 kin inh: blocks human STK33 kinase activity; Q9BYT3; ADP-Glo luminescence, MBP substrate; inhibition, % at 12.5 µM; 27,000 tested, 0.44% active; AID 2322; in the data active = inhibition above about 20%
Target sequence (Q9BYT3 whole entry, looked up): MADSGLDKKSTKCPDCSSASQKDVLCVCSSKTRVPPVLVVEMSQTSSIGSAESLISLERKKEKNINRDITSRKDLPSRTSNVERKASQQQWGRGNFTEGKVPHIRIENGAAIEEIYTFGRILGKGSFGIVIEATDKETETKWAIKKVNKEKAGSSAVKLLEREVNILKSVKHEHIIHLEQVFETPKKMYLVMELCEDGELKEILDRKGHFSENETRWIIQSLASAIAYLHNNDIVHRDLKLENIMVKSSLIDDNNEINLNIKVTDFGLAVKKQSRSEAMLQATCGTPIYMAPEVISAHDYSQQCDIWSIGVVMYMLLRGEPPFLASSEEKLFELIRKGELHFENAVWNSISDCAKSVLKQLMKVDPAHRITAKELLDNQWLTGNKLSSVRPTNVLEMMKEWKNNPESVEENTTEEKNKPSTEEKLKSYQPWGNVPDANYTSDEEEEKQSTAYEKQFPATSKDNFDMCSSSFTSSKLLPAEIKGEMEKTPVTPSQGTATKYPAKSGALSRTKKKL
Numbers without * were called inactive; i = inactive; · = no result given; + = active, no number.

SMILES | ID4 binder | STK33 kin inh
CCc1nc(SCC(=O)Nc2cccc(Cl)c2)n[nH]1 | i | 1.9
NC(=O)c1c(NC(=O)CSc2ncn[nH]2)sc2c1CCC2 | + | 7.3
COc1ccc(S(=O)(=O)NC2CCN(Cc3ccc(OCCO)cc3)CC2)cc1 | i | ·
CCOC(=O)c1c(NC(=O)CSc2ncn[nH]2)sc2c1CCCC2 | i | -3.1
C[C@H]1CN([C@@H](C)CO)C(=O)CCCn2nncc2CO[C@H]1CN(C)C(=O)CCCN(C)C | · | -4.2
C[C@@H]1CN([C@@H](C)CO)C(=O)c2cc(NC(=O)Nc3cccc4ccccc34)ccc2O[C@@H](C)CCCCO[C@H]1CN(C)C | i | ·
COc1cccc(C(=O)COc2ccc(NC(=O)c3ccccc3C)cc2)c1 | i | -2.4
Cc1c(C(=O)C2C(=O)C(=O)N(Cc3cccnc3)C2c2ccc(F)cc2)cnn1-c1ccccc1 (stereo not given) | i | 2.3
CC(C)(C)c1ccc(S(=O)(=O)NCCC(=O)O)cc1 | i | -0.3
C[C@H]1CN([C@@H](C)CO)C(=O)c2cccc(NS(=O)(=O)c3ccccc3)c2O[C@H]1CN(C)C(=O)Nc1cccc2ccccc12 | i | ·
C[C@H]1CN([C@@H](C)CO)C(=O)c2cc(NC(=O)CCN3CCOCC3)ccc2O[C@H]1CN(C)C(=O)Nc1ccccc1 | i | -0.8
Cc1ccc(Nc2nc(Oc3ccc(=O)[nH]n3)nc(N3CCOCC3)n2)cc1 | + | 8.4
COC(=O)c1ccc(NC(=O)CSc2nnc(-c3ccc(NC(C)=O)cc3)n2C)cc1 | + | 1.9
Cc1ccc(S(=O)(=O)NCCCO)cc1C(=O)O | + | -0.9
Cc1ccc(NC(=O)CSc2nnnn2-c2cccc(C(=O)O)c2)cc1C | + | -1.5
C[C@H](CO)N1C[C@H](C)[C@H](CN(C)C(=O)NC2CCCCC2)Oc2ncc(-c3ccc(F)cc3)cc2C1=O | · | -6.5
C[C@@H]1CN([C@@H](C)CO)C(=O)c2cc(-c3ccccc3)cnc2O[C@H]1CN(C)C(=O)c1cccc(F)c1 | i | ·
O=C(Nc1ccccc1C(=O)O)c1ncn[nH]1 | i | 1.6
COC(=O)c1cccc(NC(=O)COc2cc(C)cc(C)c2)c1 | i | -1.0
COc1ccc(/C=N/C2=NNC(=O)C(CC(=O)O)S2)cc1 (stereo not given) | · | -3.8
O=C(COc1ccccc1)NC(=S)Nc1cccc(NC(=O)c2ccccc2Cl)c1 | i | 3.5
O=S(=O)(N[C@@H]1CCCN(Cc2ccc(OCCO)cc2)C1)c1cccc2cccnc12 | + | -8.0
C[C@H](CO)N1C[C@H](C)[C@@H](CN(C)C(=O)c2ccccc2)OCCCC[C@H](C)Oc2ccc(NS(C)(=O)=O)cc2C1=O | + | ·
